We go through six substances from the supplement of paper PMC8728848.

Holding throughout (experiment): glycan array binding signal (z-score within array); higher = stronger binding
Common to all, as to conditions: glycan notation: IUPAC condensed, linker removed

The test system of experiment [1] is GlcNAc(b1-2)[GlcNAc(b1-6)]Man(a1-6)[GlcNAc(b1-2)Man(a1-3)]Man(b1-4)GlcNAc(b1-4)GlcNAc. In outline:
(§1)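 Glycan array data came from 3228 arrays in the Consortium for Functional Glycomics database, and only arrays with an available protein sequence were kept. Glycan names were put into IUPAC-condensed notation, and columns mapping to the same glycan were averaged. The binding signal is a within-array Z-score, averaged across arrays of one protein sequence run at different concentrations or buffers and across linkers. A negative Z-score can be read as non-binding.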

Experiment [2] relates to GlcNAc(b1-2)[GlcNAc(b1-6)]Man(a1-6)[GlcNAc(b1-2)Man(a1-3)]Man(b1-4)GlcNAc(b1-4)[Fuc(a1-6)]GlcNAc. In outline:
as §1

Experiment [3] has as its system GlcNAc(b1-3)Gal(b1-4)GlcNAc(b1-2)[GlcNAc(b1-3)Gal(b1-4)GlcNAc(b1-6)]Man(a1-6)[GlcNAc(b1-3)Gal(b1-4)GlcNAc(b1-2)Man(a1-3)]Man(b1-4)GlcNAc(b1-4)GlcNAc. In outline: as §1
Experiment [4] concerns GlcNAc(b1-3)Gal(b1-4)GlcNAc(b1-3)Gal(b1-4)GlcNAc(b1-2)[GlcNAc(b1-3)Gal(b1-4)GlcNAc(b1-3)Gal(b1-4)GlcNAc(b1-6)]Man(a1-6)[GlcNAc(b1-3)Gal(b1-4)GlcNAc(b1-3)Gal(b1-4)GlcNAc(b1-2)Man(a1-3)]Man(b1-4)GlcNAc(b1-4)[Fuc(a1-6)]GlcNAc. In outline: as §1
Experiment [5] concerns GlcNAc(b1-3)Gal(b1-4)GlcNAc(b1-3)Gal(b1-4)GlcNAc(b1-3)Gal(b1-4)GlcNAc(b1-2)Man(a1-3)[GlcNAc(b1-3)Gal(b1-4)GlcNAc(b1-3)Gal(b1-4)GlcNAc(b1-3)Gal(b1-4)GlcNAc(b1-2)Man(a1-6)]Man(b1-4)GlcNAc(b1-4)GlcNAc. In outline: as §1
Experiment [6] concerns GlcNAc(b1-3)Gal(b1-4)GlcNAc(b1-3)Gal(b1-4)GlcNAc(b1-3)Gal(b1-4)GlcNAc(b1-2)[GlcNAc(b1-3)Gal(b1-4)GlcNAc(b1-3)Gal(b1-4)GlcNAc(b1-3)Gal(b1-4)GlcNAc(b1-6)]Man(a1-6)[GlcNAc(b1-3)Gal(b1-4)GlcNAc(b1-3)Gal(b1-4)GlcNAc(b1-3)Gal(b1-4)GlcNAc(b1-2)Man(a1-3)]Man(b1-4)GlcNAc(b1-4)[Fuc(a1-6)]GlcNAc. In outline:
as §1

In experiment [7] the test system is GlcNAc(b1-3)Gal(b1-4)GlcNAc(b1-3)Gal(b1-4)GlcNAc(b1-3)Gal(b1-4)GlcNAc(b1-3)Gal(b1-4)GlcNAc(b1-2)Man(a1-3)[GlcNAc(b1-3)Gal(b1-4)GlcNAc(b1-3)Gal(b1-4)GlcNAc(b1-3)Gal(b1-4)GlcNAc(b1-3)Gal(b1-4)GlcNAc(b1-2)Man(a1-6)]Man(b1-4)GlcNAc(b1-4)GlcNAc. In outline:
as §1

Experiment [8] concerns GlcNAc(b1-3)Gal(b1-4)GlcNAc(b1-3)Gal(b1-4)GlcNAc(b1-3)Gal(b1-4)GlcNAc(b1-3)Gal(b1-4)GlcNAc(b1-2)[GlcNAc(b1-3)Gal(b1-4)GlcNAc(b1-3)Gal(b1-4)GlcNAc(b1-3)Gal(b1-4)GlcNAc(b1-3)Gal(b1-4)GlcNAc(b1-6)]Man(a1-6)[GlcNAc(b1-3)Gal(b1-4)GlcNAc(b1-3)Gal(b1-4)GlcNAc(b1-3)Gal(b1-4)GlcNAc(b1-3)Gal(b1-4)GlcNAc(b1-2)Man(a1-3)]Man(b1-4)GlcNAc(b1-4)[Fuc(a1-6)]GlcNAc. In outline: as §1
Experiment [9] deals with GlcNAc(b1-3)Gal(b1-4)GlcNAc(b1-3)Gal(b1-4)GlcNAc(b1-2)Man(a1-3)[GlcNAc(b1-3)Gal(b1-4)GlcNAc(b1-3)Gal(b1-4)GlcNAc(b1-2)Man(a1-6)]Man(b1-4)GlcNAc(b1-4)GlcNAc. In outline:
as §1

Experiment [10] deals with GlcNAc(b1-3)Gal(b1-4)GlcNAc(b1-6)[GlcNAc(b1-3)Gal(b1-3)]GalNAc. In outline:
as §1

The sample as a whole holds a higher share of the strongest signals than the screen did.

As for “SiiE (Salmonella typhimurium), A0A0H3NVH0”, the “glycan array binding signal (z-score)” value in experiment [1] is 3.14.
As for AgI/IIC123-GFP (Streptococcus mutans), the “glycan array binding signal (z-score)” value in experiment [2] was -0.127; in experiment [3], 0.224; in experiment [4], 5.15; in [5], 3.88; in experiment [6], 9; in experiment [7] it was -0.201. Also, the “glycan array binding signal (z-score)” value in experiment [8] came out at 7.4.
For the substance “AgI/II Vhelical-GFP (Streptococcus mutans)”, the “glycan array binding signal (z-score)” value in experiment [5] turned out to be 0.722.
With Wza (Escherichia coli), P0A930, the “glycan array binding signal (z-score)” value in [1] was determined as 0.119.
On to Actinohivin (Actinomycete K97), for which, in [4], the “glycan array binding signal (z-score)” value was 0.545.
As for LcI (Legionella pneumophila), the “glycan array binding signal (z-score)” value in experiment [9] is 3.83; in experiment [10], -0.064.
